Reference: PubChem BioAssay (EPA / NIEHS)
Calls of active or inactive are those of the source. Rule for the calls: active = hit-call score of the fitted dose curve at least 0.9, where 1 is the maximum; inactive = score below 0.9.

tested on: not listed separately; assay: ATG_EGR_CIS: Attagene CIS-FACTORIAL HepG2 Assay for human Early Growth Response 1 (EGR1) (AID 2282938); conditions: HepG2 Attagene CIS-FACTORIAL EGR reporter mRNA; actives raise or lower the signal
Summary of the method: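 Multiplexed cis-reporter system in human hepatoma HepG2 cells, transiently transfected. Cells are dosed for 24 h; reporter transcripts are amplified, fluorescently tagged and sized by capillary electrophoresis, with DMSO as negative control.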

| Structure (SMILES) | AC50 | outcome |
| --- | --- | --- |
| Nc1ccc(N=Nc2ccccc2)cc1 | 50.6 µM (active) |  |
| N#CC(Br)(Br)C(N)=O |  | inactive |
| OCCOCCO |  | inactive |
| CC(C)(OOC(C)(C)c1ccccc1)c1ccccc1 | 61.9 µM (active) |  |
| CCC(C)c1ccc(O)cc1 (configuration not stated) |  | inactive |
| Cc1cc(N=Nc2ccccc2C)ccc1N | 21.6 µM (active) |  |
| CCC12COCN1COC2 |  | inactive |
| CCCCCCCCn1sccc1=O | 18.2 µM (active) |  |
| CCCCOC(=O)c1ccccc1C(=O)OCc1ccccc1 |  | inactive |
| COC(=O)Nc1nc2ccccc2[nH]1 |  | inactive |
| CC(C)(C)OOC(C)(C)CCC(C)(C)OOC(C)(C)C |  | inactive |
| O=C1CCCO1 |  | inactive |
| CCC[CH2][Sn]([Cl])([CH2]CCC)[CH2]CCC | 0.659 µM (active) |  |
| [O-][Cl+]O |  | inactive |
| ClCCOCCCl |  | inactive |
| CC(C)(C)OOC(=O)c1ccccc1 |  | inactive |
| c1ccc(NNc2ccccc2)cc1 |  | inactive |
| Cc1ccc(N=C=O)cc1N=C=O |  | inactive |
| c1ccc2c(c1)-c1cccc3cccc-2c13 |  | inactive |
| Cc1cccc(N)c1N | 106 µM (active) |  |
| Clc1ccc(C(c2ccc(Cl)cc2)C(Cl)(Cl)Cl)cc1 |  | inactive |
| CN(C)c1ccc(C(=O)c2ccc(N(C)C)cc2)cc1 |  | inactive |
| COC(=O)c1ccccc1N |  | inactive |
| O=C(N[C@H](c1ccccc1)[C@@H]1CN2CCC1CC2)c1c(Cl)ccc(C(F)(F)F)c1Cl |  | inactive |
| CN(C)c1ccccc1 |  | inactive |
| O=[N+]([O-])c1ccc(Oc2ccc(Cl)cc2Cl)cc1 | 28.3 µM (active) |  |
| CCCCCCCCOC(=O)c1ccc(C(=O)OCCCCCCCC)c(C(=O)OCCCCCCCC)c1 |  | inactive |
| COP(=S)(OC)SCN1C(=O)c2ccccc2C1=O |  | inactive |

tested on: not listed separately; assay: ATG_M_19_CIS: Attagene CIS-FACTORIAL HepG2 Assay for M19 Transcription Factor (Internal Marker) (AID 2282939); conditions: HepG2 Attagene CIS-FACTORIAL M19 internal marker reporter; actives raise or lower the signal
Summary of the method: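 Following a 24 h exposure, RNA from transfected HepG2 cells was reverse-transcribed, PCR-amplified with reporter-specific primers, end-labelled with 6-FAM and HpaI-digested before capillary separation. Values represent gain or loss versus DMSO.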

| Structure (SMILES) | outcome | AC50 |
| --- | --- | --- |
| Nc1ccc(N=Nc2ccccc2)cc1 | inactive |  |
| N#CC(Br)(Br)C(N)=O | inactive |  |
| OCCOCCO | inactive |  |
| CC(C)(OOC(C)(C)c1ccccc1)c1ccccc1 | inactive |  |
| CCC12COCN1COC2 | inactive |  |
| CCCCOC(=O)c1ccccc1C(=O)OCc1ccccc1 | inactive |  |
| COC(=O)Nc1nc2ccccc2[nH]1 | inactive |  |
| CC(C)(C)OOC(C)(C)CCC(C)(C)OOC(C)(C)C | inactive |  |
| O=C1CCCO1 | inactive |  |
| CCC[CH2][Sn]([Cl])([CH2]CCC)[CH2]CCC | inactive |  |
| [O-][Cl+]O | inactive |  |
| CC(C)(C)OOC(=O)c1ccccc1 | inactive |  |
| Cc1ccc(N=C=O)cc1N=C=O | inactive |  |
| c1ccc2c(c1)-c1cccc3cccc-2c13 |  | 0.00801 µM (active) |
| CN(C)c1ccc(C(=O)c2ccc(N(C)C)cc2)cc1 | inactive |  |
| COC(=O)c1ccccc1N | inactive |  |
| O=[N+]([O-])c1ccc(Oc2ccc(Cl)cc2Cl)cc1 | inactive |  |
| COP(=S)(OC)SCN1C(=O)c2ccccc2C1=O | inactive |  |

tested on: not listed separately; assay: ATG_Ets_CIS: Attagene CIS-FACTORIAL HepG2 Assay for human Erythroblast Transformation Specific (ETS) (AID 2282941); conditions: HepG2 ETS cis-reporter transcription, actives raise or lower the signal
Summary of the method: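 Steps: transfect HepG2 with multiple reporter units; treat compound 24 h; isolate RNA, DNase-treat, reverse-transcribe; PCR-amplify, label with 6-FAM, digest with HpaI; separate by capillary electrophoresis. Activity fitted both directions versus DMSO.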

| Structure (SMILES) | outcome | AC50 |
| --- | --- | --- |
| Nc1ccc(N=Nc2ccccc2)cc1 | inactive |  |
| N#CC(Br)(Br)C(N)=O | inactive |  |
| OCCOCCO | inactive |  |
| CC(C)(OOC(C)(C)c1ccccc1)c1ccccc1 |  | 100 µM (active) |
| CCC(C)c1ccc(O)cc1 (configuration not stated) | inactive |  |
| Cc1cc(N=Nc2ccccc2C)ccc1N | inactive |  |
| CCC12COCN1COC2 | inactive |  |
| CCCCCCCCn1sccc1=O |  | 14.8 µM (active) |
| CCCCOC(=O)c1ccccc1C(=O)OCc1ccccc1 | inactive |  |
| COC(=O)Nc1nc2ccccc2[nH]1 | inactive |  |
| CC(C)(C)OOC(C)(C)CCC(C)(C)OOC(C)(C)C | inactive |  |
| O=C1CCCO1 | inactive |  |
| CCC[CH2][Sn]([Cl])([CH2]CCC)[CH2]CCC | inactive |  |
| [O-][Cl+]O | inactive |  |
| ClCCOCCCl | inactive |  |
| CC(C)(C)OOC(=O)c1ccccc1 | inactive |  |
| c1ccc(NNc2ccccc2)cc1 | inactive |  |
| Cc1ccc(N=C=O)cc1N=C=O | inactive |  |
| c1ccc2c(c1)-c1cccc3cccc-2c13 | inactive |  |
| Cc1cccc(N)c1N |  | 77.1 µM (active) |
| Clc1ccc(C(c2ccc(Cl)cc2)C(Cl)(Cl)Cl)cc1 | inactive |  |
| CN(C)c1ccc(C(=O)c2ccc(N(C)C)cc2)cc1 | inactive |  |
| COC(=O)c1ccccc1N | inactive |  |
| O=C(N[C@H](c1ccccc1)[C@@H]1CN2CCC1CC2)c1c(Cl)ccc(C(F)(F)F)c1Cl | inactive |  |
| CN(C)c1ccccc1 | inactive |  |
| O=[N+]([O-])c1ccc(Oc2ccc(Cl)cc2Cl)cc1 | inactive |  |
| CCCCCCCCOC(=O)c1ccc(C(=O)OCCCCCCCC)c(C(=O)OCCCCCCCC)c1 | inactive |  |
| COP(=S)(OC)SCN1C(=O)c2ccccc2C1=O | inactive |  |

biological target: Hepatocyte nuclear factor 3-beta (Homo sapiens) (UniProt Q9Y261); assay: ATG_FoxA2_CIS: Attagene CIS-FACTORIAL HepG2 Assay for human Forkhead box A2 (FOXA2) (AID 2282942); conditions: HepG2 cis-reporter transcription factor activity, 24 h; actives raise or lower the signal
Sequence (Q9Y261 whole entry, looked up): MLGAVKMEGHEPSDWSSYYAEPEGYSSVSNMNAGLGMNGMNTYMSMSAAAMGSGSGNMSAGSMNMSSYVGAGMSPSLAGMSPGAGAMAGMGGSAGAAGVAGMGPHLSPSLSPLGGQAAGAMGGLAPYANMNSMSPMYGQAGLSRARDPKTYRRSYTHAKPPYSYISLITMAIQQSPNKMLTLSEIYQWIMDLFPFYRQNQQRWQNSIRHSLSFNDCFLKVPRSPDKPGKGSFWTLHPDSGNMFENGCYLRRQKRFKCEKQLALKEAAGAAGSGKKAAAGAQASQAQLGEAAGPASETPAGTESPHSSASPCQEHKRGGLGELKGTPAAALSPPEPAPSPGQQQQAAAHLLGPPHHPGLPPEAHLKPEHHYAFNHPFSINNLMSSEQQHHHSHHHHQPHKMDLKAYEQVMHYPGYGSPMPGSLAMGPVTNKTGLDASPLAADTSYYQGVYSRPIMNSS
Summary of the method: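 Multiplexed cis-element reporter assay in transiently transfected HepG2. Twenty-four hours post-dosing, RNA was reverse-transcribed, amplified, FAM-labelled, HpaI-digested and separated by CE. Activity gain or loss relative to DMSO.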

| Structure (SMILES) | outcome | AC50 |
| --- | --- | --- |
| Nc1ccc(N=Nc2ccccc2)cc1 | inactive |  |
| N#CC(Br)(Br)C(N)=O | inactive |  |
| OCCOCCO | inactive |  |
| CC(C)(OOC(C)(C)c1ccccc1)c1ccccc1 | inactive |  |
| CCC(C)c1ccc(O)cc1 (configuration not stated) | inactive |  |
| Cc1cc(N=Nc2ccccc2C)ccc1N |  | 15.7 µM (active) |
| CCC12COCN1COC2 | inactive |  |
| CCCCCCCCn1sccc1=O | inactive |  |
| CCCCOC(=O)c1ccccc1C(=O)OCc1ccccc1 | inactive |  |
| COC(=O)Nc1nc2ccccc2[nH]1 | inactive |  |
| CC(C)(C)OOC(C)(C)CCC(C)(C)OOC(C)(C)C | inactive |  |
| O=C1CCCO1 | inactive |  |
| CCC[CH2][Sn]([Cl])([CH2]CCC)[CH2]CCC | inactive |  |
| [O-][Cl+]O | inactive |  |
| ClCCOCCCl | inactive |  |
| CC(C)(C)OOC(=O)c1ccccc1 | inactive |  |
| c1ccc(NNc2ccccc2)cc1 | inactive |  |
| Cc1ccc(N=C=O)cc1N=C=O | inactive |  |
| c1ccc2c(c1)-c1cccc3cccc-2c13 | inactive |  |
| Cc1cccc(N)c1N | inactive |  |
| Clc1ccc(C(c2ccc(Cl)cc2)C(Cl)(Cl)Cl)cc1 | inactive |  |
| CN(C)c1ccc(C(=O)c2ccc(N(C)C)cc2)cc1 | inactive |  |
| COC(=O)c1ccccc1N | inactive |  |
| O=C(N[C@H](c1ccccc1)[C@@H]1CN2CCC1CC2)c1c(Cl)ccc(C(F)(F)F)c1Cl | inactive |  |
| CN(C)c1ccccc1 | inactive |  |
| O=[N+]([O-])c1ccc(Oc2ccc(Cl)cc2Cl)cc1 | inactive |  |
| CCCCCCCCOC(=O)c1ccc(C(=O)OCCCCCCCC)c(C(=O)OCCCCCCCC)c1 | inactive |  |
| COP(=S)(OC)SCN1C(=O)c2ccccc2C1=O | inactive |  |
